Bioassay records as filed in PubChem BioAssay.
Shown are actives, neighbours in structure and some others; about 19% of the full set was active somewhere.
Shiga toxin inh = blocks Shiga toxin action in Vero cells; Vero cells, Shiga toxin protein synthesis inhibition reporter; 9.2% of 290,000 active; AID 2315; inhibition, % at 38.7 µM; in the data active = inhibition mostly above about 28%, no sharp cut-off; inactive = mostly below about 43%; also: 0% is about no effect
Pf growth 96h = P. falciparum growth inhibition at 96 hours. P. falciparum luciferase reporter growth, 96 h. Potency, µM (highest dose often 28.7 µM), inactives show top-dose activity change, negative = inhibition, usual class: inhibitors. 6.9% of 320,000 active; also: potency is read from the fitted curve at half-maximal effect; % is scaled to controls: 0 for no effect and ±100 for the full control effect
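Two parasite generations (96 h, 37 C, 5% CO2) of compound exposure in infected erythrocytes (0.05% parasitemia, 2% hematocrit). Luciferase-reporter P. falciparum; decreased luminescence indicates inhibited growth, aimed at apicoplast-acting delayed death.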
Lassa entry inh = Lassa virus entry inhibition; Lassa virus pseudotype entry inhibition, cell reporter; Potency, µM (highest dose often 37.9 µM), inactives show top-dose activity change, negative = inhibition, actives largely listed as inhibitors; 1.2% of 300,000 active; AID 540256; calls by dose curve; tested in HEK293 cells; also: potency is read from the fitted curve at half-maximal effect; % is scaled to controls: 0 for no effect and ±100 for the full control effect; nearly all actives have a fitted effect of over 50% in size
Pf growth 48h = inhibits P. falciparum growth in the first generation, 48 h. AID 504832. 5.9% of 310,000 active. Potency, µM (titrated, usually from 28.7 µM), for inactives: top-dose activity change, negative = inhibition, hits mostly inhibitors. P. falciparum luciferase growth in erythrocytes, 48 h; also: potency is read from the fitted curve at half-maximal effect; % is scaled to controls: 0 for no effect and ±100 for the full control effect
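First compound was added to culture medium, then infected red cells at 0.1% parasitemia and 2% hematocrit (final). After incubation at 37 C under 5% CO2, luciferase detection reagent was dispensed and light output recorded.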
CHX counter = affects cycloheximide protein synthesis inhibition readout, counter-screen; cell reporter, cycloheximide protein synthesis inhibition counterscreen; 12% of 300,000 active; max response, %; AID 2314; in the data active = max response mostly above about 13%, no sharp cut-off; inactive = mostly below about 14%; also: read at 38.3 µM for the half of the compounds with a filed dose; 0% is about no effect
Marburg entry inh = blocks Marburg virus binding to or entry into cells | 1.8% of 300,000 active | Potency, µM (series often up to 37.8 µM), for inactives: at the highest dose activity change, negative = inhibition, actives largely listed as inhibitors | Marburg virus pseudotyped entry inhibition, cell reporter; calls by dose curve; tested in HEK293 cells; also: potency is read from the fitted curve at half-maximal effect; % is scaled to controls: 0 for no effect and ±100 for the full control effect
Starred values were filed as active, the others as inactive; i = inactive; u = inconclusive; x = no result shown; + = active, no number; [ ] = another dose, or the depositor's remark. Unless noted, calls follow the shape of the dose curve; as a rule, active = well fitted inhibition curve with a large enough effect; inconclusive = small, poorly fitted or top-dose-only effect, or another doubt; inactive = no such curve, though single readings can be large or run the other way.

SMILES | Shiga toxin inh | Pf growth 96h | Lassa entry inh | Pf growth 48h | CHX counter | Marburg entry inh
COc1cc(C(=O)NCc2ccc(-c3nc4ccccc4s3)cc2)cc(OC)c1OC | 73.9* | 6.1% | -14.2% | 52.7% | 26.5* | -0.9%
Cc1c(NS(=O)(=O)c2cccs2)cccc1-c1nc2cccnc2s1 | 22.3 | 0.0% | x | 6.2% | 23.9* | x
O=C(Nc1scc(-c2ccccc2)c1C(=O)O)c1ccccc1F | 24.1 | 20.3% | -10.9%[46.1 µM] | 5.3% | 21.8* | u
CCOc1ccc(NC(=O)c2cc3ccccc3cc2OC)cc1 | 59.6* | -43.7% | u | -26.1% | 35.6* | u
COc1ccc(S(=O)(=O)Nc2cccnc2)cc1OC | -7.1 | u | -16.7%[46.1 µM] | 0.0% | 0.8 | 13.9%[46.1 µM]
O=C(Nc1cc(Cl)cc(Cl)c1)c1coc(=O)c(Br)c1 | 38.7* | u | -4.2% | -18.6% | 24.1* | u
COCCN(CC(=O)NC1CCCCC1)C(=O)/C=C/C(=O)c1ccc(OC)cc1O | 25.9 | u | 12.6µM* | 16.2% | 9.6 | 11.2µM*
Cc1ccc(C(=O)Nc2scc(-c3ccccc3)c2C(=O)O)o1 | 35.2 | 21.3% | -4.9% | 17.9% | 14.3* | -1.3%[46.1 µM]
CC(c1ccccc1)c1nnc(N)s1 (configuration not stated) | 2.7 | 4.3% | x | 6.8% | -2.3 | x
COc1ccc(-c2c(C(F)(F)F)oc3c(CN4CCN(C)CC4)c(O)ccc3c2=O)cc1 | 1.9 | u | -20.9% | 3.29µM* | -1.6 | -19.0%
CCn1c(C(=O)NC2CCC(C)CC2)cc2sccc21 (configuration not stated) | 73.4* | -18.0% | x | 113.3% | 37.6* | x
CCOC(=O)c1cccc(NC(=O)CCc2c(C)nn(-c3ccc(N4CCCC4)nn3)c2C)c1 | x | x | 5.2%[46.1 µM] | x | x | x
CC(C)=CCCC(C)CN1CCC(N2CCC(C(=O)NC(C)C)CC2)CC1 (configuration not stated) | -7.2 | u | x | 5.22µM* | -2.9 | x
O=C(CCn1c(=O)oc2ccccc21)N1CCN(c2ccc(F)cc2)CC1 | 5.8 | 0.2% | x | -5.4% | -1.4 | x
Cc1cccc(/C(N)=N/OC(=O)c2cccnc2)c1 | 103.4* | 1.5% | x | 3.1% | 33.2* | x
COC(=O)c1[nH]c2ccccc2c1NC(=O)CN1CCC(C(N)=O)(N2CCCCC2)CC1 | -14.0 | x | -15.2% | 13.1µM* | 2.5 | u
O=C(/C=C/c1ccccc1)NCCSCc1ccc(Cl)cc1 | -17.1 | 0.9% | -2.1% | u | 0.2 | 0.2%
CC(C)Oc1ccc(CCN=C(N)N=C(N)N)cc1Cl | 50.6* | u | -9.0% | 8.5% | 28.6* | -27.1%
Nc1nc(C2CC2)c(Sc2sc(N)nc2C2CC2)s1 | -9.8 | u | 2.51µM* | 26.7% | 1.5 | u
Cc1ccccc1Nc1cc(C(=O)NCc2ccco2)c2ccccc2n1 | 35.8 | i | -2.5% | 8.9% | 7.6 | -30.2%
CCCc1c(CC)c(=N)c2ccccc2n1C | 36.9 | 1.9% | -17.6%[14.3 µM] | 0.329µM* | 7.6 | -11.8%
Nc1nc(CN2CCCCCC2)nc(Nc2ccc(F)cc2)n1 | 17.9 | u | 8.3% | x | 14.3 | 4.1%[46.1 µM]
C/C(Cn1cnc([N+](=O)[O-])n1)=N\NC(=O)c1ccccc1 | 57.1* | -0.8% | 14.5% | 40.3% | 30.1* | 36.8%
CC1=C(C(=O)OC2CCCC2)C(c2coc3ccccc3c2=O)C2=C(CCCC2=O)N1 (configuration not stated) | -8.6 | 4.9% | -28.0%[46.1 µM] | u | 8.5 | u
CCCCCC(=O)NC(Nc1ccc(S(N)(=O)=O)cc1)C(Cl)(Cl)Cl (configuration not stated) | -11.2 | u | 17.4% | 13.7% | -1.6 | -4.0%
SMILES | Shiga toxin inh | Pf growth 96h | Lassa entry inh | Pf growth 48h | CHX counter | Marburg entry inh
Cc1cc(Cl)ccc1NC(=O)CN1CCN(C(=O)c2ccco2)CC1 | -8.0 | -6.7% | u | 10.4µM* | -2.1 | 9.0%
N#Cc1cc(N)ccc1Sc1ccc(Cl)cc1 | -4.8 | u | -13.8% | 0.8% | -3.0 | -3.6%
CCOC(=O)N/N=C\c1ccc(-c2cc(Cl)ccc2Cl)o1 | -3.2 | 22.0% | u | 5.22µM* | -4.3 | u
C/C(Cn1nnc([N+](=O)[O-])n1)=N\NC(=O)c1ccccc1 | 54.1* | 14.7µM* | -25.8% | u | 24.2* | u
CC1C(=O)NN=C1C(=O)N/N=C\c1ccc(O)cc1O (configuration not stated) | 29.9 | 23.6% | 16.4% | u | 24.0* | 3.5%
Cc1cccc(Cn2nc(C(C)(C)C)cc2C(=O)Nc2ccc(F)cc2)c1 | 36.2 | 9.28µM* | u | 10.4µM* | 18.5* | u
COc1ccc(CN2CCn3ncc(C(=O)Nc4ccccc4)c3C2=O)cc1 | 52.5* | u | 0.0% | 12.2% | 32.4* | u
CC(=O)c1ccc(OCc2ncc(C(F)(F)F)cc2Cl)cc1 | 75.6* | 66.4% | u | 20.5% | 35.9* | 13.7%
CCC(=O)N1c2ccc(S(=O)(=O)CCC(=O)Nc3ccc(OC)cc3OC)cc2CC1C (configuration not stated) | 5.9 | 156.5% | 6.0%[46.1 µM] | -4.7% | 0.6 | 10.0%[46.1 µM]
CCOc1ccc(C(=O)Nc2cc(-c3nc4ccccc4s3)ccc2OC)cc1 | x | x | 8.5%[46.1 µM] | x | x | 15.5%[46.1 µM]
NNC(=O)c1ccc(COc2cccc3ccccc23)o1 | 22.2 | 23.8% | x | -18.8% | 7.9 | x
Cc1ccc(C(=O)NCc2occc2C(=O)O)o1 | 19.3 | 5.9% | -1.9% | -1.7% | -5.4 | 18.1%
C=CCN(CC=C)CCOc1ccc2ccccc2c1 | 37.3 | 8.4% | 19.6%[46.1 µM] | 1.8% | 20.5* | -13.3%[46.1 µM]
CC(C)/C=N/NC(=O)c1cccc(N2CCCC2=O)c1 | 13.1 | u | 6.5% | 17.9% | 13.7 | 20.3%
COc1ccc(C(=O)/C=C/C(=O)N(Cc2ccc3c(c2)OCO3)C(C(=O)NC2CCCCC2)c2ccncc2)c(O)c1 (configuration not stated) | -2.8 | 15.5% | u | 5.22µM* | -1.8 | u
N=c1n(CCO)c2ccccc2n1CCOc1ccc(F)cc1 | x | x | 19.7%[46.1 µM] | x | x | -6.2%[46.1 µM]
O=c1oc(Cl)c(Cl)c2c1CCCC2 | x | x | x | x | x | -27.8%
CC(=O)c1cccc(NC(=O)c2cc(C(C)C)on2)c1 | 83.6* | -14.7% | x | x | 40.0* | x
Nc1ccc(O)cc1C(=O)OCC(=O)c1ccc(C2CCCCC2)cc1 | 144.8* | 33.7% | u | 30.0% | 60.7* | u
CCCCc1nc(NCCNC(=O)c2ccco2)c(C#N)c2c1CSC(C)(C)C2 | 25.9 | x | 3.2% | 8.28µM* | 7.7 | -14.6%
COc1cccc(NC(=O)C(=O)NCCc2ccc(F)cc2)c1 | 90.7* | 114.5% | 8.0% | 95.3% | 40.9* | 10.0%[46.1 µM]
